Source: PubChem BioAssay AID1159606 (Sanford-Burnham Center for Chemical Genomics, 2016)
About 7,300 (2%) of roughly 360,000 compounds were called active. Rule as the data show it: active = inhibition above about 50%; inactive = the rest. The entries come from a sample that favours actives as a whole.

Assay: inhibitors of TWEAK-Fn14 signaling, primary screen, luciferase reporter cells, uHTS (AID 1159606)
Settings: TWEAK-stimulated Fn14 reporter cells, luciferase luminescence, 8 h; at 10 µM; stronger effect = higher value

Structure (SMILES) | inhibition
S=c1[nH]nc(-c2cccnc2)n1/N=C/C(Cl)=C\c1ccccc1 | 55.4% (active)
COC(=O)[C@]12CCCCC=C1N(Cc1ccco1)C(=O)[C@H](CC(=O)NCC1CCCCC1)C2 | -2.8% (inactive)
O=C(Nc1cccc(F)c1)[C@@H]1CCCN1 | -1.09% (inactive)
CC(C)Sc1ncnc2c1cnn2-c1ccccc1 | 15.4% (inactive)
Nc1[nH]c(C(=O)c2ccccc2)c(-c2ccc(Br)cc2)c1C(=O)NC1CC1 | -5.57% (inactive)
CCCCCc1c(Cc2ccccc2)ncn1CCc1ccccc1OC | 24.1% (inactive)
Cc1ccc(NC(=O)N2CCSc3ccccc32)cc1 | -12.4% (inactive)
Cc1ccc(C(=O)Nc2ccc3c(c2)OCCO3)cc1S(=O)(=O)N1CCOCC1 | -15.2% (inactive)
O=C(Nc1ccc2c(c1)CCC2)c1cccc(S(=O)(=O)N2CCN(c3ccc(F)cc3)CC2)c1 | 65% (active)
Cc1ccc(-c2cnc(C(O)c3cc(Cl)cc(Cl)c3)[nH]2)cc1 (centres undefined) | -5.74% (inactive)
CCCCc1cc(=O)oc2c(C)c(OCC(=O)N3CCC(C(N)=O)CC3)ccc12 | -5.28% (inactive)
O=C(CCCl)Nc1ccc(S(=O)(=O)NCc2ccco2)cc1 | 13% (inactive)
CC(=O)NCC(=O)N(C)C(C(=O)Nc1ccc2c(c1)OCCO2)c1ccccc1 (centres undefined) | 7.79% (inactive)
CCOc1ncccc1C(=O)Nc1ccc2c(c1)OCCO2 | 68.7% (active)
C=CCSc1nsc(NC(=O)Nc2cccc(C(C)=O)c2)n1 | 91% (active)
CCC1OC(C2CC2)CC2=C1C(=O)OC(C)(C)O2 (centres undefined) | 6.62% (inactive)
COC(=O)c1ccc2nc(-c3ccc(F)cc3)c(Cc3ccc(C)cc3)n2c1 | -0.5% (inactive)
CCOC(=O)c1cc(NC(=O)SCC(=O)O)c(C)nc1C | -2.03% (inactive)
CC(=O)Nc1ccc(S(=O)(=O)Nc2ccc(N3CCCCC3)cc2)cc1 | 84.7% (active)
CCCCN1C(=O)C(CC(=O)NCc2cccs2)CC(C(=O)N2CCCCCC2)=C1C (centres undefined) | -6.58% (inactive)
O=C(CN1CCOC1=O)N1CCCC(Nc2ccc(F)c(F)c2)C1 (centres undefined) | -4.67% (inactive)
COc1ccccc1C(=O)N(C1=NC(C)CS1)c1ccc(Cl)cc1 (centres undefined) | 10.7% (inactive)
COc1cccc2c(O)cc(=O)n(C)c12 | 15.4% (inactive)
CCN(c1ccccc1)S(=O)(=O)c1cc2c(cc1C)n(C)c(=O)c(=O)n2C | -4.66% (inactive)
